Results reported in PubChem BioAssay (Tox21).
Results filed as inconclusive are left out. Entries that show only a call come without a potency. The source made the active and inactive calls. Calls follow the shape of the dose curve; as a rule, active = well fitted cell-killing curve with a large enough effect in the repeat runs; inconclusive = weak or mixed curves, or effect the other way; inactive = flat fitted curve, though single readings scatter.

test: cAMP Responsive Elements (CRE) small molecule agonists, cell-based qHTS assay: qHTS cell viability counter screen (AID 2060914); details: CRE-bla HEK293T viability, CellTiter-Glo luminescence, 5 h; series mostly up to 92.4 µM;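 also: viability read after 3 h of compound exposure; nearly all actives have a fitted effect of over 50% in size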
Excerpt: National Center for Advancing Translational Sciences [NCATS]
Division of Preclinical Innovation [DPI]
U.S. Environmental Protection Agency [EPA]
National Institutes of Environmental Health Sciences [NIEHS]
National Toxicology Program [NTP]
U.S. Food and Drug Administration [FDA]
CREB (cyclic-AMP Responsive Element Binding Protein) is a cellular transcription factor. It binds to certain DNA sequences called cAMP Responsive Elements (CRE) and regulates the transcription of the genes. […] This cell line can be used to find agonists/antagonists of the cyclic AMP signaling pathway. The activation of the report gene under culture conditions can be detected by fluorescence intensity. This cell line has been used to screen the Tox21 10K compound library to identify agonists that induce oxidative stress. The cytotoxicity of the Tox21 compound library against the CRE-bla cell line was tested in parallel by measuring the cell viability using CellTiter-Glo assay (Promega, Madison, WI) in the same wells.
Tox21 Assay Protocol Summary:
CRE-bla Hek 293T cells were suspended in assay medium (DMEM containing 10% dialyzed FBS, 0.1 mM NEAA, 1 mM sodium pyruvate and 25 mM HEPES) and dispensed at 2,000 cells/5 uL /well into 1536-well black wall/clear bottom plates using a Multidrop Combi (ThermoFisher Scientific, Waltham, MA) dispenser. After the assay plates were incubated at 37 C/5% CO2 for 18 hrs, 23 nL of compounds dissolved in DMSO, positive controls or DMSO only was transferred to the assay plate by a pintool workstation (Kalypsys, San Diego, CA). After the plates were incubated at 37 C/5% CO2 for 3 hrs, 1 uL of LiveBLAzer B/G FRET substrate (Invitrogen, Carlsbad, CA) was added to each well using Bioraptr Flying Reagent Dispenser (FRD, Aurora Discovery, San Diego, CA). The plates were incubated at room temperature for 2 h, then fluorescence intensities were measured using an Envision plate reader (PerkinElmer, Shelton, CT) at Excitation 405nm, Emission 460nm and 530nm. The % activity was determined from the ratio of 460nm/530nm. For cell viability readout that measures cytotoxicity, 4 uL /well of CellTiter-Glo reagent was added into the assay plates using Bioraptr FRD. After 30 min incubation at room temperature, the luminescence intensity in the assay plates was measured using a ViewLux (PerkinElmer, Shelton, CT) plate reader.
Potency is read from the fitted curve at half-maximal effect.

Structure (SMILES) | Potency
C[C@]12CCC(=O)C=C1CC[C@@H]1[C@@H]2C(=O)C[C@@]2(C)[C@H]1CC[C@]2(O)C(=O)CO | inactive
Oc1cccc2c(O)cccc12 | inactive
CCCOC(=O)c1c(Cl)c(Cl)c(Cl)c(Cl)c1C(=O)OCCC | inactive
O=C(O)c1cccc(Cl)c1Cl | inactive
CCOc1ccccc1O | inactive
O=C(O)c1cccnc1 | inactive
C=CC(=O)NC(C)C | inactive
O | inactive
Cc1ccnc(NS(=O)(=O)c2ccc(N)cc2)n1 | inactive
COC(=O)N/N=C/c1c[n+]([O-])c2ccccc2[n+]1[O-] | inactive
Cc1ccccc1C(=O)Nc1ccc(C(=O)N2CCCC(N(C)C)c3ccccc32)cc1 (stereo not given) | inactive
CN(C)CCCN1c2ccccc2Sc2ccccc21 | inactive
CC(C)=O | 25 µM (active)
O=C(O)c1cccc(N(Cc2cccnc2)c2ccc(OC(F)F)c(OC(F)F)c2)c1 | inactive
CCCCCN(CCCOC)C(=O)C(CCC(=O)O)NC(=O)c1ccc(Cl)c(Cl)c1 (stereo not given) | inactive
CC(C)=CCCC(C)CCOC=O (stereo not given) | inactive
O=[N+]([O-])c1ccc(O)c2ncccc12 | inactive
Cc1cc2c(OCC(CNC(C)(C)C)OC(=O)c3ccccc3)cccc2[nH]1 (stereo not given) | inactive
CC(C)(C)c1cc(CO)cc(C(C)(C)C)c1O | inactive
CCCCCCCC[P+](CCCCCCCC)(CCCCCCCC)CCCCCCCC | 21.6 µM (active)

Structure (SMILES) | Potency
CCCN(CCC)S(=O)(=O)c1ccc(C(=O)O)cc1 | inactive
C/C=C/C(=O)Oc1c(CCCCCC(C)C)cc([N+](=O)[O-])cc1[N+](=O)[O-] | inactive
O=Cc1ccc(C(=O)O)cc1 | inactive
C[N+](C)(C)CCOC(N)=O | inactive
CCCCCCCCCCOC(C)=O | inactive
NCCNc1cccc2ccccc12 | inactive
OC[C@H]1O[C@@H]2O[C@H]3[C@H](O)[C@@H](O)[C@@H](O[C@H]4[C@H](O)[C@@H](O)[C@@H](O[C@H]5[C@H](O)[C@@H](O)[C@@H](O[C@H]6[C@H](O)[C@@H](O)[C@@H](O[C@H]7[C@H](O)[C@@H](O)[C@@H](O[C@H]8[C@H](O)[C@@H](O)[C@@H](O[C@H]9[C@H](O)[C@@H](O)[C@@H](O[C@H]1[C@H](O)[C@H]2O)O[C@@H]9CO)O[C@@H]8CO)O[C@@H]7CO)O[C@@H]6CO)O[C@@H]5CO)O[C@@H]4CO)O[C@@H]3CO | inactive
CC(=O)O[Si](C)(OC(C)=O)OC(C)=O | inactive
CCCCNCCCC | inactive
CCCCCCCCO | inactive
C=C(C)C(=O)OC | inactive
Cn1c(=O)c2c(ncn2CC(=O)O)n(C)c1=O | inactive
C=CC(C)CCCC(C)(C)O (stereo not given) | inactive
CCO | inactive
CCCC(C)c1ccccc1O (stereo not given) | inactive
CC(=O)OC1C2(C)CCC(C2)C1(C)C (stereo not given) | inactive
C[C@@H]1CCC[C@H](C)N1CCCC(O)(c1ccccc1)c1ccccn1 (stereo not given in full) | inactive
CC(=O)OCC=C(C)C | inactive
O=c1cc(-c2ccccc2)oc2ccccc12 | inactive
ICCc1ccccc1 | inactive
